This test concerns VDR:RXRa (NR concentration 270 nM, RXRa partner concentration 90 nM). The test can be described thus: PBM binding z-score (relative to random genomic background probes); higher = stronger binding; sequences stand for … in GC…GCGATTGACAGCGTAGAATGAAGG
On the procedure: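 Protein-binding microarray (Agilent 4x180K custom design, double-stranded 60-nt probes: 5' GC cap, 34-nt variable region, 24-nt constant primer region; full probe sequence given). Purified or IVT nuclear receptor:RXRα heterodimers (3:1 NR:RXRα, mostly 270:90 nM) or homodimers were incubated for 1 h in PBS with 2% milk and no ligand, then detected with Alexa488 antibodies. Fluorescence from o1-orientation probes (~5 replicates averaged) was converted to z-scores against 500 random hg19 background probes. Variable regions are seed direct-repeat (DR0–DR5) sites, all their single-nucleotide variants and half-site ablations.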
For the sequence CGAACTAGGGCATTGACAGGACAGTGAATAGTAA, the PBM binding z-score is -0.141.

The sequence GCATATAGGTAATACAAGGTGACAGTCCGATTGT registered a PBM binding z-score of 0.313.

As to ATCTCTTGGTAAAAGTTCAGTGAATCCCGAGGAT, the PBM binding z-score was found to be 1.14.

ACCTCTAGGTAAGACTCAGTTCAGTGAAGAACGC gave a PBM binding z-score of 0.00811.

The sequence GCTATTAGTTGAAAGGGCAACCAAATGATTCTCG had a PBM binding z-score of 0.604.

With CTCGAAAGGTCGTGCTCAGTTGAGTATACCAAAC, the PBM binding z-score is 3.59.

Regarding CAAACTAGGTCACCGGAAGGTAAAAGTCCGCATG, the PBM binding z-score stood at 2.84.

Consider TCTATTAGTTGAAGGGCCACCGACGAGTCCGTTT, for which the PBM binding z-score came to 0.591.

In turn, ACTTACGGGTCAACGAGGTTATTGCACGCGTATA came in with a PBM binding z-score of 8.05.

For CCTTACGAGTCAAGGTTATAGCACGGGTGGTACG, the PBM binding z-score was 0.509.

For TGTCAAAGTTCATAGGTAACGTAAGTATCCACAC, the PBM binding z-score amounted to 4.67.

The sequence TCGAGTAGGATAGGGGCATTCAGAATGGCGTCGA displayed a PBM binding z-score of -0.000288.

On to AGCCAAAGTTCACTAGGTAACGTAAGATTCAGCT, for which the PBM binding z-score was determined as 3.41.

Regarding GCTAGTTGGTCAGTAAAAGGTCACACAGCGGTCG, the PBM binding z-score turned out to be 3.95.

Take TCAGCTAGGTCAACGATGGTCAGCTAATCTGCTA: the PBM binding z-score worked out at 1.53.

Regarding CCTACTGGGCCAAAGGTCGTTGATTCCAATGCTC, the PBM binding z-score turned out to be 2.05.

As to TCATATAGGTAAAGGCTAGGTGAAAGTCCGATCT, the PBM binding z-score was found to be 0.546.

In the case of CGTCCAAGGTCCAAGGTCAGTGAAGAGATGACGG, the PBM binding z-score is 1.6.

The sequence GCTATTAGTAGAAAGGGCAACCGAATGATTCTCG had a PBM binding z-score of 0.11.

For CCGAGTAGGTTATGGGGCATTCGGGCAACGGTGA, the PBM binding z-score was -0.16.

In turn, CAAACTAGGTCACCGGAAGGCCAAAGTCCGCATG returned a PBM binding z-score of 3.23.

The sequence ATCGAAAGGTCGACGAGGTGCGTATACACCGTTT showed a PBM binding z-score of 4.18.

Turning to GCTACAGGGTCAGCTAGAGGCCAGAGTATGGAAA, the PBM binding z-score was 3.35.

The sequence ATCGAAAGGTCGAGCTGAGTATAGAGAAAGGGAA yielded a PBM binding z-score of 2.53.

ACGATTAGTTGACTTAGGGCAACCGATACGACGC yielded a PBM binding z-score of 0.161.

Consider GCTTACGGGTCAAAGTTTATAGCATGAATAGAAT, for which the PBM binding z-score stood at 4.3.

CCTACAGGGTCAGCTAGGCCAGAGTAGGGACGGC showed a PBM binding z-score of 3.53.

As for TCACGGAGGACACGAAGGTCAGAGCTTTCCAGAG, the PBM binding z-score was found to be 2.33.

ATCGAAAGGTCGAGGAGAGTATAGAGAAAGGGAA displayed a PBM binding z-score of 2.64.

Take CGTCATAGTTCAAGGTAACGTAACAGAAAGCAGC: the PBM binding z-score is 1.3.

Take CAAACTAGTTCAAGGTCAAAGTCGGTTTGTGCCA: the PBM binding z-score was 4.92.

Sequence TCAGACAGTTGAAGGTAACTCAGGTACGCAGTCG came in with a PBM binding z-score of 1.03.

CCTTACGGGTCACGAGGTTATAGTACGACGAGCG returned a PBM binding z-score of 5.35.

AGAATGAGGTTATTAAGATCAGGTAATTGCGGTC returned a PBM binding z-score of 2.82.

AGTCAAAGTTGACTAGGTAACGTAAGATTCAGCT: the PBM binding z-score is 0.000813.

In turn, CCTTACGGGTCACGAGGTTATAGCCCGACGAGCG displayed a PBM binding z-score of 5.11.

Turning to ACAGACAGGTGAGTGAAGGTAACTCACCTGGACG, the PBM binding z-score was -0.173.

TCTATTAGTTGATTAGGGCAACCTAAACAGCGGA: the PBM binding z-score was 0.744.

Consider CCCAGCAGGCCAGGGTCACTCAAGCATTTCGCTT, for which the PBM binding z-score worked out at 2.42.

As for TCTTGTAGAGCAAAGGTTAAGAAAGCCGAAGCCT, the PBM binding z-score was 0.679.
